Composite z-score and z-score data for five compounds are collected here from PubChem BioAssay.

Calls of active or inactive are those of the source.

The subject of assay [1] is Plasmodium falciparum Sir2 (PF13_0152, Sir2A). Kind of assay: Plasmodium falciparum Sir2A binding compounds – biochemical, small-molecule microarray, 635 nm fluorescence, primary screen (AID 1098).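 Note: score merges spot fluorescence intensity with its signal-to-noise ratio.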 The note with it: fluorescence 635 nm, higher = more signal.
A short description of assay [2]: probe aDKK1 binding to arrayed compounds – biochemical, biotinylated probe, 635/667 nm fluorescence, primary screen (AID 1099).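 Note: score merges 667nm spot fluorescence with signal to noise across triplicate slides.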 The note with it: small-molecule microarray, higher = more signal.
Assay [3] can be described thus: probe aCHRDL2 binding to arrayed compounds – biochemical, biotinylated probe, 635/667 nm fluorescence, primary screen (AID 1100). The conditions noted are these: small-molecule microarray, higher = more signal.
Assay [4] in a line: change in splice reporter luminescence, either direction, cell-based, HEK293, spliceosome inhibition project, primary screen (AID 1101).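 Note: HEK293 cells carrying a splicing-competent luciferase reporter gene; test concentration not given here.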 The conditions noted are these: HEK293 splicing luciferase reporter, 24 h, higher = more signal, called active from +8 up or from −8 down. (Reporter assays use an easily measured gene product as a stand-in for the process of interest.)
The target in assay [5] is Fibroblast growth factor 10 (Homo sapiens) (UniProt O15520). Kind of assay: compounds binding fibroblast growth factor 10 – biochemical, small-molecule microarray, 635 nm fluorescence, primary screen (AID 1102). The conditions noted are these: FGF10 binding, fluorescence 635 nm, higher = more signal.
The test system of assay [6] is glycogen synthase kinase-3 (GSK3A per assay name; protocol says GSK3B). Kind of assay: compounds binding glycogen synthase kinase-3 – biochemical, small-molecule microarray, 635 nm fluorescence, GSK3A, primary screen (AID 1103). Note: the record names both GSK3A and GSK3B. The note with it: fluorescence 635 nm, higher = more signal.
Assay [7] deals with Epidermal growth factor receptor (Homo sapiens) (UniProt P00533). Kind of assay: compounds binding epidermal growth factor receptor – biochemical, small-molecule microarray, 635 nm fluorescence, primary screen (AID 1104).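 Note: score merges 667 nm emission intensity with spot signal to noise over triplicate slides.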 The note with it: EGFR binding, higher = more signal.
Assay [8] deals with Follistatin-related protein 3 (Homo sapiens) (UniProt O95633). Kind of assay: compounds binding follistatin-related protein 3 – biochemical, small-molecule microarray, 635 nm fluorescence, primary screen (AID 1105).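 Note: score merges emission near 667 nm and signal to noise per printed spot across three slides.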 The conditions noted are these: FSTL3 binding, higher = more signal.
Assay [9] concerns the target Dickkopf-related protein 1 (Homo sapiens) (UniProt O94907). The assay can be described thus: small molecules binding DKK1 protein – biochemical, small-molecule microarray, 635 nm fluorescence scan, primary screen (AID 1106).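 Note: score merges emission near 667 nm with signal to noise over three replicate slides.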 The note with it: higher = more signal.
Assay [10] deals with Inhibin beta A chain (activin A). Kind of assay: small molecules binding activin A – biochemical, small-molecule microarray, 635 nm fluorescence scan, primary screen (AID 1107).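 Note: mouse activin A protein probed at 4.33 µg/mL on printed slides; score merges bound-protein fluorescence near 667 nm with spot signal-to-noise.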 The note with it: INHBA, higher = more signal.
Assay [11] has as its system Human papillomavirus type 1a protein E7 (residues 44-93). Kind of assay: small molecules binding HPV E7 44-93 – biochemical, small-molecule microarray, residues 44-93, 635 nm fluorescence, primary screen (AID 1108).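 Note: E7 fragment applied at 1 µg/mL in TBST for 1 h at 4 C; score combines spot fluorescence with its signal to noise ratio.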 The note with it: fluorescence 635 nm, higher = more signal.
Assay [12] in a line: hepatitis C replication reporter changes, two-sided – Huh7 cells, luciferase reporter, HCV replication inhibitor project, primary screen (AID 1109).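 Note: huh7 hepatoma cells harbouring a luciferase neomycin HCV replicon reporter; luciferase luminescence as measure of HCV replicon replication; test concentration not given here.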 The note with it: Huh7 HCV replicon luciferase reporter, 48 h; higher = more signal.
The target in assay [13] is Left-right determination factor 2 (Homo sapiens) (UniProt O00292). The assay can be described thus: small molecules binding LEFTY2 protein – biochemical, small-molecule microarray, 635 nm fluorescence scan, primary screen (AID 1110). The conditions noted are these: higher = more signal.
Assay [14] concerns the target Calmodulin-1 (Homo sapiens) (UniProt P0DP23). The assay can be described thus: small molecules binding calmodulin-1 with EGTA – biochemical, small-molecule microarray, Cy5-labelled CALM1, profiling panel (AID 1111).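 Note: labelled calmodulin applied in Tris saline Tween buffer holding calcium plus EGTA and DTT.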 The conditions noted are these: Cy5-CALM1 binding fluorescence, higher = more signal.
For assay [15] the target is unchanged. Kind of assay: small molecules binding Ca-loaded calmodulin-1 – biochemical, small-molecule microarray, Cy5-labelled CALM1, plus calcium, artefact control for SMM control-protein annotation, profiling panel (AID 1112).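 Note: score merges spot fluorescence with signal to noise from triplicate slides.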 The note with it: Cy5-CALM1 binding fluorescence, higher = more signal.
Assay [16] can be described thus: probe aWnt5a binding to arrayed compounds – biochemical, biotinylated probe, 635/667 nm fluorescence, primary screen (AID 1113).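 Note: score merges 667 nm fluorescence intensity with signal-to-noise per printed feature.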 The note with it: small-molecule microarray, higher = more signal.
Assay [17] in a line: probe aShh binding to arrayed compounds – biochemical, biotinylated probe, 635/667 nm fluorescence, primary screen (AID 1114).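 Note: probe is biotin-labelled aShh protein from a stem cell growth factor screen; measures binding of labelled protein to compounds printed on the slide; score merges feature fluorescence at 667 nm with signal-to-noise.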 The conditions noted are these: small-molecule microarray, higher = more signal.
Assay [18] is described as follows: probe aNog binding to arrayed compounds – biochemical, biotinylated probe, 635/667 nm fluorescence, primary screen (AID 1115).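 Note: probe is biotinylated aNog protein used at 0.15 µg/mL for 1 h at 4 C; z-score combines 667 nm fluorescence of each spot with its signal to noise.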 The note with it: small-molecule microarray, higher = more signal.
The target in assay [19] is Torsin-1A-interacting protein 1 (Homo sapiens) (UniProt Q5JTV8). The assay can be described thus: compound microarray binding of lysate hLAP1 – cell lysate, small-molecule microarray, COS7 lysate, 635/667 nm fluorescence, primary screen (AID 1116). The conditions noted are these: 635 nm fluorescence, higher = more signal.
Assay [20] addresses Alpha-bungarotoxin (Bungarus multicinctus) (UniProt P60615). Kind of assay: compounds binding labelled alpha-BTX control protein – biochemical, small-molecule microarray, Alexa647 label, 635/667 nm fluorescence, artefact control for SMM control protein annotation, profiling panel (AID 1117). The note with it: alpha-BTX-A647 binding fluorescence, higher = more signal.

Sequence of Left-right determination factor 2 (Homo sapiens) (O00292 whole entry, looked up): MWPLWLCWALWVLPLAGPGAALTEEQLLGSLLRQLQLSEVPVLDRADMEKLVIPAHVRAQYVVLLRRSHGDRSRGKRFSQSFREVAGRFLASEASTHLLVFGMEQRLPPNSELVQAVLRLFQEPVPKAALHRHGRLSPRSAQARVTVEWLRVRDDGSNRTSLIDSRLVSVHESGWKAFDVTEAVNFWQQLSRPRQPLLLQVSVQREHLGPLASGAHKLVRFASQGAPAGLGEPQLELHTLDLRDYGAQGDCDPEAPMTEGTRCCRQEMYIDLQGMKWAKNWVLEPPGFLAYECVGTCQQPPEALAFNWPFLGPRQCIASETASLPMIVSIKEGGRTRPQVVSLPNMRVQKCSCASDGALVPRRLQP
Sequence of Torsin-1A-interacting protein 1 (Homo sapiens) (Q5JTV8 whole entry, looked up): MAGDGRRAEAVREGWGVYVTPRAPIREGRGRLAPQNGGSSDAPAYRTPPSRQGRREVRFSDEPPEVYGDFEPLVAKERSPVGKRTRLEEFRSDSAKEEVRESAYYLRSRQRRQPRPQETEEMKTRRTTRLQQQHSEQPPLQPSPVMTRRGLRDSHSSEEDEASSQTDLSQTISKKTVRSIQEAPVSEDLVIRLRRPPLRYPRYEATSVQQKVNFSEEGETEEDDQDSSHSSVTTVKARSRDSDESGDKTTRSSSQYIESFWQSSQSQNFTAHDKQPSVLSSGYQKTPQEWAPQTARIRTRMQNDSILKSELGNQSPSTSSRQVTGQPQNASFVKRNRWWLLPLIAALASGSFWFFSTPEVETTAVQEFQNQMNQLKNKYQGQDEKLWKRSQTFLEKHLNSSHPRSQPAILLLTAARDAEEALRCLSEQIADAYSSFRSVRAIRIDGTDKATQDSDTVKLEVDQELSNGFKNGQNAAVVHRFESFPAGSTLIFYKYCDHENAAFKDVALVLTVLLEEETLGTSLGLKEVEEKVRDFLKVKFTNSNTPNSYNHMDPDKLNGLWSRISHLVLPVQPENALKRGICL
Sequence of Follistatin-related protein 3 (Homo sapiens) (O95633 whole entry, looked up): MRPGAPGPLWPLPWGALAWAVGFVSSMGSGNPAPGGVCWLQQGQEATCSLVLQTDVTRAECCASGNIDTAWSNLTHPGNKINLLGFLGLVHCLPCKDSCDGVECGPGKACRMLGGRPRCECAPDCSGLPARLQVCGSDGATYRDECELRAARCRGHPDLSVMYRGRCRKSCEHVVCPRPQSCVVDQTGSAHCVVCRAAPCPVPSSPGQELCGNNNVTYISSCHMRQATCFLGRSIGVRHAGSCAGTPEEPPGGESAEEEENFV
Sequence of Fibroblast growth factor 10 (Homo sapiens) (O15520 whole entry, looked up): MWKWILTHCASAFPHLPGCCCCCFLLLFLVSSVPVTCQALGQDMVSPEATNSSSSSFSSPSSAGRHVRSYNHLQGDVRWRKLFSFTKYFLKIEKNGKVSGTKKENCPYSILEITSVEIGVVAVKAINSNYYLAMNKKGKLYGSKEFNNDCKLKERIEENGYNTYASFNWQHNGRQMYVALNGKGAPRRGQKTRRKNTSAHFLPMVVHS
Sequence of Epidermal growth factor receptor (Homo sapiens) (P00533 whole entry, looked up): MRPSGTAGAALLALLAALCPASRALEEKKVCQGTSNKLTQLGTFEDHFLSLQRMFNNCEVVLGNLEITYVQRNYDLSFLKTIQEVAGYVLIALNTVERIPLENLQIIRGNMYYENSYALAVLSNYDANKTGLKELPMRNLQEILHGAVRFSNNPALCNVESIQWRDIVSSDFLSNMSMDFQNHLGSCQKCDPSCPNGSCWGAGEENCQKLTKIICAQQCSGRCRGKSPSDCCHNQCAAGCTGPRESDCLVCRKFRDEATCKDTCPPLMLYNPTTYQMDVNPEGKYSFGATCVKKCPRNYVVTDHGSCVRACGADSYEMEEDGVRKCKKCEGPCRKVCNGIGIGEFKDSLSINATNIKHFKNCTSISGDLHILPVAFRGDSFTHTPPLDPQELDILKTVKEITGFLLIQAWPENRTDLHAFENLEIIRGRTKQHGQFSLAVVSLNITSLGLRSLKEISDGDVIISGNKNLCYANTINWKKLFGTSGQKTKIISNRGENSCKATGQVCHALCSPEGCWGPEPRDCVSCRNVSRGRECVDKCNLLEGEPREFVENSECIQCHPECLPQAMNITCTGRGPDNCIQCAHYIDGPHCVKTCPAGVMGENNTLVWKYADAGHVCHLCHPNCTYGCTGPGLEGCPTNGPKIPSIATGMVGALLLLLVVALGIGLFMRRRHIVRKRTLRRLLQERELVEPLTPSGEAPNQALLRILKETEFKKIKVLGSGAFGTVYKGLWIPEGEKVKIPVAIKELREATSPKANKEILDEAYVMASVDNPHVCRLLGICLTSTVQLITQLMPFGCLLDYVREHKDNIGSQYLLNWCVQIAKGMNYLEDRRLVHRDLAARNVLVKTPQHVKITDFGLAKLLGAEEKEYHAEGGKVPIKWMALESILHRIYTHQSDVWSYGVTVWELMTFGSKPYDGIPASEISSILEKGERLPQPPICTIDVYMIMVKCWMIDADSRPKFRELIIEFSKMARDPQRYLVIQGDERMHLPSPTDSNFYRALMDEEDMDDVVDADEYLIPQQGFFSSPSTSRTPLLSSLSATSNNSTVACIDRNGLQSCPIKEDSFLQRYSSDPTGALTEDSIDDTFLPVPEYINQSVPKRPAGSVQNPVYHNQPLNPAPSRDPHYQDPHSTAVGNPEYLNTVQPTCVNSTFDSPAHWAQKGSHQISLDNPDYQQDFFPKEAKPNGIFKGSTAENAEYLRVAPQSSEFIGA
Sequence of Dickkopf-related protein 1 (Homo sapiens) (O94907 whole entry, looked up): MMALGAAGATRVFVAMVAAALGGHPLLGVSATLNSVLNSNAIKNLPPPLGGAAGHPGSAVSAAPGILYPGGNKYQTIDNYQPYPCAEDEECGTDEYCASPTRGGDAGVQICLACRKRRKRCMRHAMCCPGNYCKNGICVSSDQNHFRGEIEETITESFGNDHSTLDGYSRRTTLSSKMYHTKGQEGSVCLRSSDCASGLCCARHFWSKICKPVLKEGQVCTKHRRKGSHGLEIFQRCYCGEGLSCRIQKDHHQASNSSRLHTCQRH
Sequence of Alpha-bungarotoxin (Bungarus multicinctus) (P60615 whole entry, looked up): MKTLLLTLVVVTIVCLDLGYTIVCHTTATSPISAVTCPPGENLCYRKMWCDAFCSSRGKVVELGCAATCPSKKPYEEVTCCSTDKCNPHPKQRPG

In the case of `O=C1C2C=CC(C(O)c3ccccn3)N(Nc3ccccc3F)C2C(=O)N1c1ccccc1` (stereo not given), the composite z-score in assay [1] was 0.205; in [2], 0.19; in assay [3] it was 0.461; in assay [5] it was 0.0698; in assay [6], -0.0392; in assay [7], 0.0563. Besides, the composite z-score in assay [8] was -0.0532; in assay [9], 0.124; in assay [10] it was 0.926; in [11], 0.642; in assay [13], 0.0355; in [14], -0.116. Also, the composite z-score in assay [15] is -0.332; in assay [16] it was -0.0685; in assay [17] it was 0.0278; in assay [18], -0.216; in assay [19], 0.0065; in assay [20], 0.231. Further, the z-score in [4] is -0.0196 (inactive); in assay [12], 0.426.
Consider `COC(=O)[C@@]1(Cc2ccc(F)cc2)[C@H]2c3cc(C(=O)N4CCCC4)n(Cc4ccc(Cl)c(C(F)(F)F)c4)c3C[C@H]2CN1C(=O)c1ccccc1`, for which the composite z-score in assay [1] amounted to 1.11; in assay [2] it was 2.11; in assay [3] it was 1.58; in assay [5] it was 0.879; in assay [6] it was 0.864; in assay [7] it was 0.477. Besides, the composite z-score in assay [8] is 1.18; in [9], -0.652; in assay [10], 0.864; in assay [11], 1.37; in assay [13], 0.04; in assay [14] it was 2.51. The composite z-score in [15] came out at 1.42; in assay [16] it was 0.963; in assay [17], 2.64; in assay [18], 1.16; in assay [19], 1.68; in assay [20], 1.57. Further, the figures for the z-score in assay [4] and in assay [12] were -0.767 (inactive) and -2.42, respectively.
As for `COc1ccc(C#Cc2ccc3c(c2)[C@]2(C(=O)N3)[C@H](C(=O)N3CCc4cc(OC)c(OC)cc4C3)[C@H]3C(=O)O[C@H](c4ccccc4)[C@H](c4ccccc4)N3[C@@H]2c2ccc(OCCO)cc2)cc1`, the composite z-score in [1] was 1.07; in [2], -0.029; in assay [3], -0.13; in assay [5] it was 1.29; in assay [6], 1.27; in assay [7], 0.504. For the same compound, the composite z-score in [8] was determined as 1.08; in [9], 0.671; in assay [10] it was 0.0787; in [11], 1.39; in assay [13], 0.483; in assay [14], 0.861. For the same compound, the composite z-score in [15] is -0.0312; in assay [16], 0.027; in [17] it was 0.0469; in assay [18], -0.551; in assay [19] it was 0.692; in assay [20] it was 0.992. Moreover, the z-score is 0.8 (inactive) in assay [4] and -0.864 in assay [12].
As to `Cc1ccc(N2C(=O)c3ccccc3[C@@H](C(=O)NCC(C)C)[C@@H]2c2ccc(CO)cc2)nc1`, the composite z-score is 1.48 in [1]; -0.244 in assay [2]; 0.544 in assay [3]; -0.617 in [5]; -0.813 in assay [6]; -1.26 in assay [7]. Besides, the composite z-score in [8] was -1.19; in [9], -0.52; in assay [10], 0.244; in assay [11] it was -0.369; in assay [13], -1.31; in [14] it was -0.617. Moreover, the composite z-score in [15] is -0.259; in [16], -0.176; in assay [17] it was -0.0709; in assay [18], -0.518; in assay [19] it was 0.219; in [20] it was -0.688. Moreover, the z-score in assay [4] was 0.337 (inactive); in assay [12], -0.216.
As to `C=CC[C@@]1(C(N)=O)N=C(c2ccc(OCCCO)cc2)O[C@@H]1c1ccccc1N=[N+]=[N-]`, the composite z-score in assay [1] worked out at 1.61; in assay [2], 1.36; in assay [3] it was 1.14; in assay [5] it was 0.63; in [6], 0.649; in assay [7], 0.0347. In addition, the composite z-score in assay [8] is 0.0562; in assay [9], 1.16; in assay [10], 1.38; in assay [11], -0.42; in assay [13], 0.362; in assay [14], -0.151. Further, the composite z-score in assay [15] is -0.471; in [16], 0.0825; in assay [17] it was -0.148; in assay [18], 1.1; in assay [19] it was 2.04; in assay [20], 0.673. In addition, the results for the z-score in assay [4] and in assay [12] were -0.0133 (inactive) and 1.51, respectively.
